Results taken from PubChem BioAssay (NCI).
This is part of a sample that, as a whole, favours compounds with a hit. Of some 83,000 tested, about 20% had one in any assay.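 How to read the values: 0–100, growth inhibition (40 = 60% inhibited); 0, no net growth; -100 to 0, cell death (-40 = 40% of starting cells died; -100 = all dead).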 A number with no mark means an inactive call. The source made the active and inactive calls.

What follows are compounds tested on MOLT-4 leukemia (assay: NCI-60 one-dose screen, 48 h (100 = growth as untreated, 0 = no growth, -100 = all killed)). Conditions: 10 µM unless noted.
Protocol: Growth inhibition of the MOLT-4 human tumor cell line is measured as a screen for anti-cancer activity. Cells are grown in 96 well plates and exposed to the test compound for 48 hours. Compounds are tested at a single concentration, which is 10^-5 M for most compounds. The reported endpoint is percent growth (GI% or GIPRCNT), where numbers from 0 - 100% represent growth inhibition, and numbers from -100% - 0 represent cell death. For example, a value of 40 represents 60% growth inhibition. A value of 0 means no net growth occurred over the course of the experiment. A value of -40 indicates 40% of cells at the beginning of the experiment died by the end of the experiment. A value of -100 means all cells are dead at the end of the experiment.
NCI-60 Human Tumor Cell Lines Screen was performed using the standard one-dose NCI protocol, which is described in more detail at https://dtp.cancer.gov/discovery_development/nci-60/default.htm.
Compounds with GIPRCNT values below 10 were considered active. Activity score was based on GIPRCNT using the following formula: […]
Score is 0 for GIPRCNT values of 100 or above, 50 for GIPRCNT values of 0, and 100 for GIPRCNT values of -100.
In the case of `COc1ccc(NC(=O)c2sc3nc(C(C)C)ccc3c2N)cc1`, the growth is reported as 67.5%. `Cn1cc(-c2cc3nc(-c4c[nH]c5ccc(Br)cc45)cc(N)n3n2)c2ccccc21` was tested, and the growth was -33.8% (active). For `N/N=C(\N)c1c(N)nc(=S)[nH]c1-c1ccc(Cl)cc1Cl`, the growth was 90.1%. With `N/C(=N\c1nc2ccccc2s1)NC(=O)Nc1ccc(Cl)cc1Cl` the growth was 6.86% (active). For `COc1ccc2[nH]c(=O)c(CSc3nccc(-c4ccc(OC)c(OC)c4)n3)cc2c1`, the growth was 7.07% (active). In the case of `O=C1NC(=O)c2c1c1c3cc(Br)ccc3[nH]c1c1oc3ccc(F)cc3c21`, the growth is reported as -5.4% (active). For `C=C1CCC2C3(C)COC(c4cccc(F)c4)OC3CCC2(C)C1C/C=C1/C(=O)OCC1O` (stereo not given), the growth was 7.01% (active). Compound `COc1ccc(Cc2nn(CC(=O)N/N=C/c3ccc(F)cc3)c(=O)c3c(C)noc23)cc1` has a growth of 92.6%. With `N#Cc1c(-c2cccc(Cl)c2Cl)cc(-c2c[nH]c3ccccc23)[nH]c1=O` the growth was 41%. In the case of `Cc1cc2nc3c4ccccc4n(CCNCCN(C)C)c3nc2cc1C`, the growth is reported as 4.83% (active). `COCOc1cc2oc(C(=O)N[C@@H](Cc3ccccc3)C(O)C(=O)NCc3ccccc3)c(C)c(=O)c2cc1OCOC` (stereo not given in full) showed a growth of 97.3%. `CC(C)Sc1nc(NCCc2c[nH]c3ccccc23)c(C#N)c(-c2ccc(F)cc2)n1` showed a growth of 12%. With `COc1ccc(C(=O)/C=C/c2ccc(OCc3ccccc3)c(OC)c2)cc1OC` the growth was 9.48% (active). `Cc1cc(C)cc(C(=O)Nc2cccc(-c3cn(-c4ccc(S(N)(=O)=O)cc4)nn3)c2)c1` was tested, and the growth was 25.3%. With `CC1(C)CC[C@]2(C(=O)Nc3ccc(F)cc3)CC[C@]3(C)C(=CCC4[C@@]5(C)C[C@@H](O)[C@H](O)[C@@](C)(CO)C5CC[C@]43C)C2C1` (stereo not given in full) the growth was 5% (active). `COc1ccc(C(=O)/C=C/c2ccc(OC)c(OCc3ccccc3)c2)cc1OC` was tested, and the growth was 8.07% (active). In the case of `O=C(c1ccc(OCCN2CCOCC2)cc1)C1[C@H](c2ccc(Cl)cc2)[C@@H](c2ccccc2)NC12C(=O)Nc1ccc(Cl)cc12` (stereo not given in full), the growth is reported as -28.2% (active). Work on `O=C(Cn1c2c(sc1=O)[C@H]1[C@@H](O)[C@@H](O)[C@H](O)[C@@H]1CS2)N1CCOCC1` yielded a growth of 118%. `COc1ccc(C(=O)/C=C/c2ccc(Oc3nc(Nc4ccc(F)cc4)nc(N(C)C)n3)c(OC)c2)cc1` showed a growth of 10.8%. Work on `CCCSc1nc(NCCc2c[nH]c3ccccc23)c(C#N)c(-c2ccc(F)cc2)n1` yielded a growth of 42.5%. `COc1ccc(C2(SCCNCc3cc(N(C)C)ccn3)c3ccccc3C=Cc3ccccc32)cc1` was tested, and the growth was 8.17% (active). `Cc1cccc(-c2nc(Nc3cccc(S(N)(=O)=O)c3)c3ccccc3n2)c1` showed a growth of 27.6%. Work on `O=C1NC(=O)/C(=C/c2ccccc2OCc2cc3ccccc3nc2Cl)S1` yielded a growth of 85.3%. With `C[C@H](Nc1nc(NCCc2ccccc2)nc2ccccc12)c1ccccc1` the growth was -60.3% (active). `CCCCn1c(O)c(N=Nc2nc(-c3cc4ccccc4oc3=O)cs2)c2cc(Br)ccc21` showed a growth of 107%. Compound `COc1cccc(-c2nc(Nc3ccc(S(N)(=O)=O)cc3)c3ccccc3n2)c1` has a growth of 16.8%. With `Nc1nnc(-c2c[nH]c3ccc(Br)cc23)c(-c2c[nH]c3ncc(Br)cc23)n1` the growth was 2.51% (active). For `CCN(CC)c1ccnc(CNCCSC(c2ccccc2)(c2ccccc2)c2ccc(C)cc2)c1`, the growth was -30.9% (active). Compound `CC1(C)CC[C@]2(C(=O)O)CC[C@]3(C)C(=CCC4[C@@]5(C)C[C@@H](O)[C@@H]6OC(c7ccco7)OC[C@@]6(C)C5CC[C@]43C)C2C1` (stereo not given in full) has a growth of 21%. `O=C(NN1C(=O)/C(=C/C=C/c2ccc([N+](=O)[O-])o2)SC1=S)c1ccccc1O` was tested, and the growth was 6.95% (active). With `O=C(NNc1ccccc1)n1c(=O)c2ccccc2c(=O)n1-c1ccccc1` the growth was 91.3%. `CC1=C(C(=O)OCc2ccccc2)C(c2ccc(-n3cncn3)cc2)n2c(nc3ccccc32)N1` (stereo not given) showed a growth of 36.6%. With `Cn1cc(-c2nc(N)nnc2-c2c[nH]c3ccc(F)cc23)c2cc(Br)cnc21` the growth was -0.149% (active). With `N#Cc1c(-c2cccnc2)cc(-c2ccc3ccccc3c2)[nH]c1=O` the growth was 91.5%. `CNC(=O)c1cc(Oc2ccc3nc(NC(=O)Nc4cccc(OC(F)(F)F)c4)sc3c2)ccn1` was tested, and the growth was 50.9%. `CC1=C(C(=O)c2ccccc2)C(c2cccc3ccccc23)n2c(nc3ccccc32)N1` (stereo not given) was tested, and the growth was 52.3%. For `CNS(=O)(=O)c1ccc(Nc2ccc(C(F)(F)F)cc2)c(-c2cn(C)cn2)c1`, the growth was 37.1%. `O=C(COc1ccc(NC(=O)Nc2ccc(Cl)cc2)cc1)N/N=C/c1ccccc1` was tested, and the growth was 9.72% (active). With `O=C(N=Nc1c(O)[nH]c2ccc([N+](=O)[O-])cc12)c1ccc2nc(-c3ccccc3)[nH]c2c1` the growth was 43.3%. In the case of `COc1ccc(NC(=O)Nc2ccc(OCc3ccc(F)cc3)cc2)cc1`, the growth is reported as 94.8%.
